Results filed as inconclusive are left out. Activity calls are given as the source filed them. Unless noted, calls come from the whole dose curve; as a rule, active = well fitted curve in either direction with a large enough effect (not every such curve was filed as active); inconclusive = small, poorly fitted or top-dose-only effect, or another doubt; inactive = flat fitted curve, though single readings scatter.
Experiments:
[1] = AP1 Signaling Pathway (AID 357); conditions: ME-180 AP-1-bla reporter, EGF-induced, beta-lactamase ratio, 5 h; at 17.2 µM (top of the series) unless noted;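 note: ME-180 reporter cells stimulated with EGF at its EC50 level; % is set by controls: 0 for no effect and ±100 for the full control effect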
How it was run: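 Read-out was the 460nm/530nm emission ratio (excitation 405nm) after CCF4 loading for 2.5 hours at room temperature. Cells carried an AP-1-driven beta-lactamase reporter, were stimulated with EC50 EGF plus compound for 5 hours, and AC50 values came from titrations.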

[2] = Stat Signaling Pathway (AID 446); conditions: ME-180 (cervical carcinoma) SIE beta-lactamase reporter, IL-6 stimulated, 5 h; at 17.2 µM (top of the series) unless noted;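 note: ME-180 cervical cancer cells given 40 pM IL-6 alongside compound; SIE-controlled beta-lactamase reporter measured as 460/530 nm FRET emission ratio; % is set by controls: 0 for no effect and ±100 for the full control effect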
How it was run: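 Compound effects on IL-6-induced STAT reporter activity were measured in ME-180 cells. After overnight culture, cells were co-treated with 40 pM IL-6 for 5 hrs before beta-lactamase substrate loading at room temperature.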

[3] = target: Glucocorticoid receptor (Homo sapiens) (UniProt P04150); assay: GR-GFP Redistribution (AID 450;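 active = compounds whose dose series gives a full or clear partial fitted curve of increased nuclear translocation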; note: potency is the fitted concentration of half-maximal effect)
Glucocorticoid receptor (Homo sapiens), sequence (P04150 whole entry, looked up): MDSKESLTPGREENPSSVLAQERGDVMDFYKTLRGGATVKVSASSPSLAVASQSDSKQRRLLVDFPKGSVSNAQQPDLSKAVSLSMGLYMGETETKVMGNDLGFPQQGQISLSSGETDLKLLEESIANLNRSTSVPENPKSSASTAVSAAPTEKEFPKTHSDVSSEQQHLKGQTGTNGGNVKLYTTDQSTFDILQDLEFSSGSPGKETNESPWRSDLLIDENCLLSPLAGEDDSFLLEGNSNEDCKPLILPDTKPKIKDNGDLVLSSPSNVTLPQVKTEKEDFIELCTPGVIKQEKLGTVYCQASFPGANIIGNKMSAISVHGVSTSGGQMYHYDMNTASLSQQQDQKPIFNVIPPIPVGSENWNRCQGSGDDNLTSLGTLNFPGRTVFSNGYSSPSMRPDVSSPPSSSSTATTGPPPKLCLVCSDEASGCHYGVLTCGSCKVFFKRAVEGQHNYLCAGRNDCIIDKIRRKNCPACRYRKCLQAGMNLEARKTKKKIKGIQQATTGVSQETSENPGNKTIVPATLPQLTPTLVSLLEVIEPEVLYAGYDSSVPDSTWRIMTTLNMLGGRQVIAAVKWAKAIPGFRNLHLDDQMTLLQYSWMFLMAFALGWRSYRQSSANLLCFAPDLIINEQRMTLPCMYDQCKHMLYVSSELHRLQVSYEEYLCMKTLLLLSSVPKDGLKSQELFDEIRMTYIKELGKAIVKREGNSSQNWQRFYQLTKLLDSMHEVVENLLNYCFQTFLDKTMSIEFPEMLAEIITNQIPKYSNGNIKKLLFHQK

[4] = target: Cytochrome P450 3A4 (Homo sapiens) (UniProt P08684); assay: qHTS Assay for Inhibitors and Substrates of Cytochrome P450 3A4 (AID 884; active = well fitted curve in the direction sought with a large enough effect; an effect the other way counts as inactive or inconclusive; note: nearly all actives have a fitted effect of over 50% in size; note: potency is the fitted concentration of half-maximal effect)
Cytochrome P450 3A4 (Homo sapiens), sequence (P08684 whole entry, looked up): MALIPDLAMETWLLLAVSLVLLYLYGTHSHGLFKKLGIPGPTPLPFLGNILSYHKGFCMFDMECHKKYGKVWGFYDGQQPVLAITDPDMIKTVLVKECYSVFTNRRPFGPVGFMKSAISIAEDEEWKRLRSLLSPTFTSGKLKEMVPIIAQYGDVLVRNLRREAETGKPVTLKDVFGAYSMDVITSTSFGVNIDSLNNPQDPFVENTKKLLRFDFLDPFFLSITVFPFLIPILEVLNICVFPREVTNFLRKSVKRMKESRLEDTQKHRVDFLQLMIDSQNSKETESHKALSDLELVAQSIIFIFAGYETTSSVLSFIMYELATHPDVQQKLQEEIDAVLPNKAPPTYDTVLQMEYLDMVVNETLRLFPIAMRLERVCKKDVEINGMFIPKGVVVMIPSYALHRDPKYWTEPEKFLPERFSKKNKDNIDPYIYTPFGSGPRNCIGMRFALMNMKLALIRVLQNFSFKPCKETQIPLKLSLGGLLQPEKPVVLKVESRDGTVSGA
How it was run: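 Luminescent readout of luciferin produced by CYP3A4 (20 nM) dealkylation of Luciferin-PPXE, 25 uM (its KM). NADPH-driven reaction ran 60 min at RT after 10 min compound preincubation; data scaled to 57 uM ketoconazole as 100% inhibition.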

[5] = target: Cytochrome P450 2C19 (Homo sapiens) (UniProt P33261); assay: qHTS Assay for Inhibitors and Substrates of Cytochrome P450 2C19 (AID 899; active = well fitted curve in the direction sought with a large enough effect; an effect the other way counts as inactive or inconclusive; note: potency is the fitted concentration of half-maximal effect; nearly all actives have a fitted effect of over 60% in size)
Cytochrome P450 2C19 (Homo sapiens), sequence (P33261 whole entry, looked up): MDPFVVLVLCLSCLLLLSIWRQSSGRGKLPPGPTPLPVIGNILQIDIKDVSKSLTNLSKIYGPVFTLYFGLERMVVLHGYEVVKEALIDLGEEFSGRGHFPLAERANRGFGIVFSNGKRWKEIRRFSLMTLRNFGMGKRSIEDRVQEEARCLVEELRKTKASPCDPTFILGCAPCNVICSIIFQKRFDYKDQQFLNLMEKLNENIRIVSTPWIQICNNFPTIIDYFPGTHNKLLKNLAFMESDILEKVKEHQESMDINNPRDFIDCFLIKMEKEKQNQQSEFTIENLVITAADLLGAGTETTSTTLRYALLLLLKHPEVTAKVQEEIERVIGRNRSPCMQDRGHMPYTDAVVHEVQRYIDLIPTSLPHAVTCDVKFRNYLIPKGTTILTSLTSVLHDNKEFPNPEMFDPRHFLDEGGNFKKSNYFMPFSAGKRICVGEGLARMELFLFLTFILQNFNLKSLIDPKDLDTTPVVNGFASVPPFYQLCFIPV
How it was run: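 In 50mM KPO4, the reaction held 5nM enzyme and KM-level (10uM) Luciferin-H EGE; it ran 60 min at 37C after NADPH regeneration and a 10 min compound preincubation. Luminescence values were scaled to 57uM ketoconazole as complete inhibition.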

[6] = Confirmation and Secondary Assay for Modulators of Hemoglobin Beta Chain Splicing at IVS2 654 locus (AID 910; active = well fitted curve in the direction sought with a large enough effect; an effect the other way counts as inactive or inconclusive;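 note: per-well total GFP intensity by laser scanning cytometry after 2-day treatment; % of control where 0% means no effect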)
How it was run: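 HeLa cells stably carrying EGFP interrupted by mutant beta-globin IVS2-654 intron (CMV-driven) were treated with compound for 2 days at 37C; corrected splicing was scored as total peak GFP intensity per well (488 nm excitation, 500-520 nm emission).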

[7] = Confirmation and Secondary Assay for Modulators of Hemoglobin Beta Chain Splicing at IVS2 705 locus (AID 930; active = well fitted curve in the direction sought with a large enough effect; an effect the other way counts as inactive or inconclusive;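 note: HeLa cells stably expressing the EGFP-705 splicing reporter; GFP fluorescence per well restored by corrected splicing of the IVS2-705 intron in EGFP; % of control where 0% means no effect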)
How it was run: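 HeLa IVS2-705 EGFP reporter cells, 500/well, compound 2 d at 37C; correct splicing yields fluorescent EGFP. Control: 500 nM antisense PNA. Read-out: total peak GFP intensity.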

[8] = target: Ubiquitin carboxyl-terminal hydrolase 1 (Homo sapiens) (UniProt O94782); assay: Inhibitors of USP1/UAF1: Pilot qHTS (AID 504865; active = well fitted curve in the direction sought with a large enough effect; an effect the other way counts as inactive or inconclusive; note: potency is the fitted concentration of half-maximal effect; nearly all actives have a fitted effect of over 35% in size)
Ubiquitin carboxyl-terminal hydrolase 1 (Homo sapiens), sequence (O94782 whole entry, looked up): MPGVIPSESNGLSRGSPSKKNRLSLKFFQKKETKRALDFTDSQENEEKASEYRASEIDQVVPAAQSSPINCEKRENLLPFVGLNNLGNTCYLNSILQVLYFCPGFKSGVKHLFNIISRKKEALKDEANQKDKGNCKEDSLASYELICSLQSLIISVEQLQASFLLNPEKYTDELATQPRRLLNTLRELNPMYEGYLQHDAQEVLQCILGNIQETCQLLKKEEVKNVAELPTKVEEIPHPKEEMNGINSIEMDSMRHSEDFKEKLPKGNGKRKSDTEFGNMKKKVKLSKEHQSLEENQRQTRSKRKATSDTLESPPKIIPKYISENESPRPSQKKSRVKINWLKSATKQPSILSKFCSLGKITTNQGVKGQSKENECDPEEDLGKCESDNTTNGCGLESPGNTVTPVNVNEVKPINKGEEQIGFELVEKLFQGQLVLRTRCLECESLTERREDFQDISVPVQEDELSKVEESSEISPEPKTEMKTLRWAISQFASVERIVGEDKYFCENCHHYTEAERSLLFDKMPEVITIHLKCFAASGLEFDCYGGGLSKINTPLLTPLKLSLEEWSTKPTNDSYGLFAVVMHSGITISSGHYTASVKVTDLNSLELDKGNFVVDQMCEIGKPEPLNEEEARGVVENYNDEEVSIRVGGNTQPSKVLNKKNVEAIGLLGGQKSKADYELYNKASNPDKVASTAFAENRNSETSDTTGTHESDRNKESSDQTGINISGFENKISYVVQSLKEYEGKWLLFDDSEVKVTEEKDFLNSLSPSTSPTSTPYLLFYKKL
How it was run: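 Deubiquitinase activity followed as kinetic rhodamine fluorescence release from 150 nM Ub-Rho. 1 nM USP1/UAF1 with compound, after 15 min room-temperature preincubation, in HEPES pH 7.8 buffer containing TCEP, EDTA, BSA and Tween-20.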

[9] = target: Estrogen receptor (Homo sapiens) (UniProt P03372); assay: qHTS assay for small molecule agonists of estrogen receptor alpha signaling (AID 588514; calls by dose curve;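 note: 0% = vehicle only and 100% = reference agonist; nearly all actives have a fitted effect of over 70% in size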)
Estrogen receptor (Homo sapiens), sequence (P03372 whole entry, looked up): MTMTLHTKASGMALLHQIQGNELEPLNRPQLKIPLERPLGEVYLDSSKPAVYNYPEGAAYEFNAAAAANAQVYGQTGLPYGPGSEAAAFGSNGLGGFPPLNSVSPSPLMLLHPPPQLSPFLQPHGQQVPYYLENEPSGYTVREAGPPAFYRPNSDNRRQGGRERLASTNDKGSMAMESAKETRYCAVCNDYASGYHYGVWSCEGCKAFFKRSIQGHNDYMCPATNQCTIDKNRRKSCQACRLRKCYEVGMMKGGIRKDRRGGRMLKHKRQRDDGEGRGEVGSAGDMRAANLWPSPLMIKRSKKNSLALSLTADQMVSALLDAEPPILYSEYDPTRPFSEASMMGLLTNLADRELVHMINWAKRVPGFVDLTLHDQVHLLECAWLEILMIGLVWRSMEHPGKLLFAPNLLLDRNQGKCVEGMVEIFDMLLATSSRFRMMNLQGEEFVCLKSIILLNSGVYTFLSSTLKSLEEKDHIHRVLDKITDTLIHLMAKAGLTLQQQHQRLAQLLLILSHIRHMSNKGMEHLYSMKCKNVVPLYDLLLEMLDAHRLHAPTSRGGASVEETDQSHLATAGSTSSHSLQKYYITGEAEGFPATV
How it was run: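 Fluorescence from CCF4 cleavage reports ER-alpha-driven beta-lactamase expression in HEK 293 cells treated 18 hrs at 37 C. Data normalized to 17-beta-estradiol (20 nM) and DMSO, fitted to Hill equation.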

[10] = target: Androgen receptor (Homo sapiens) (UniProt P10275); assay: qHTS assay for small molecule antagonists of androgen receptor signaling (AID 588516; active = well fitted curve in the direction sought with a large enough effect in the signal ratio, with a control signal flat, not every such curve was filed as active; the % refers to the signal ratio; note: % is set by controls: 0 for no effect and ±100 for the full control effect)
How it was run: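 Antagonist mode: inhibition of R1881-stimulated (10 nM final) bla reporter in GeneBLAzer AR HEK 293 cells, 16 h at 37C, compounds titrated. IC50 and efficacy from Hill-equation fits of 405/460–530 nm FRET ratios.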

[11] = target: Bile acid receptor (Homo sapiens) (UniProt Q96RI1); assay: qHTS assay for small molecule antagonists of farnesoid X receptor signaling (AID 588526; calls by dose curve; note: % is set by controls: 0 for no effect and ±100 for the full control effect)
How it was run: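 Concentration-response titrations were fitted to the Hill equation for half-maximal inhibition and maximal response, with data normalised to 50 uM chenodeoxycholic acid and DMSO control wells. Cells: FXR-UAS-bla HEK293T, dialyzed FBS.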

[12] = target: Glucocorticoid receptor (Homo sapiens) (UniProt P04150); assay: qHTS assay for small molecule agonists of glucocorticoid receptor signaling (AID 588532; active = well fitted curve in the direction sought with a large enough effect in the signal ratio, with a control signal flat; the % refers to the signal ratio;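 note: 100% = dexamethasone at 0.1 µM and 0% = DMSO only wells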); conditions: HeLa MMTV-bla, beta-lactamase ratio, agonist, 18 h; stronger effect = higher value; percent of dexamethasone control, DMSO zero
How it was run: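 Stimulation of a glucocorticoid response element-driven beta-lactamase gene was measured in HeLa cells. Responses were scaled between DMSO basal and 0.1 uM dexamethasone, then fitted for half-maximal stimulation.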

[13] = qHTS assay for small molecule antagonists of peroxisome proliferator-activated receptor delta signaling (AID 588535; active = well fitted inhibition curve with a large enough effect in the signal ratio, with a control signal flat, not every such curve was filed as active; the % refers to the signal ratio;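 for max response: cells co-treated with a PPAR-delta agonist as stimulator during compound exposure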); conditions: HEK293T PPARd-UAS-bla, beta-lactamase FRET ratio, 18 h; 460 nm channel
How it was run: (§1)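 Compounds tested in titration on PPAR-delta-UAS-bla HEK293T cells grown in charcoal/dextran-stripped serum (2%); beta-lactamase activity read via CCF4 emission at 460 and 530 nm.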

[14] = target: Peroxisome proliferator-activated receptor delta (Homo sapiens) (UniProt Q03181); assay: as above
Peroxisome proliferator-activated receptor delta (Homo sapiens), sequence (Q03181 whole entry, looked up): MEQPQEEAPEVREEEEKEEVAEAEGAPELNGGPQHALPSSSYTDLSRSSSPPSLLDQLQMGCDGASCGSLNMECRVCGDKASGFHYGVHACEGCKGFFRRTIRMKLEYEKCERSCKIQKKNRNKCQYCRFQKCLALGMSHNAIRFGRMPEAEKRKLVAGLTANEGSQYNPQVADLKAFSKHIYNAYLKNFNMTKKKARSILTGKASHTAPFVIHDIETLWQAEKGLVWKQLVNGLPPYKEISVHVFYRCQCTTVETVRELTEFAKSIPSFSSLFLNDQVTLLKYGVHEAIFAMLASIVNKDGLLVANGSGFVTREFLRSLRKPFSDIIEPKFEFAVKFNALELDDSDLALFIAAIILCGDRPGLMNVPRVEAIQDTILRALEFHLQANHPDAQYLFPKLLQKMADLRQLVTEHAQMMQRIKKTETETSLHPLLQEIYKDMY
How it was run: as §1

[15] = target: Peroxisome proliferator-activated receptor gamma (Homo sapiens) (UniProt P37231); assay: qHTS assay for small molecule agonists of peroxisome proliferator-activated receptor gamma signaling (AID 588536; active = well fitted curve in the direction sought with a large enough effect in the signal ratio, with a control signal flat, not every such curve was filed as active; the % refers to the signal ratio;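 note: 0% = DMSO basal wells and 100% = rosiglitazone at 2 µM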)
Peroxisome proliferator-activated receptor gamma (Homo sapiens), sequence (P37231 whole entry, looked up): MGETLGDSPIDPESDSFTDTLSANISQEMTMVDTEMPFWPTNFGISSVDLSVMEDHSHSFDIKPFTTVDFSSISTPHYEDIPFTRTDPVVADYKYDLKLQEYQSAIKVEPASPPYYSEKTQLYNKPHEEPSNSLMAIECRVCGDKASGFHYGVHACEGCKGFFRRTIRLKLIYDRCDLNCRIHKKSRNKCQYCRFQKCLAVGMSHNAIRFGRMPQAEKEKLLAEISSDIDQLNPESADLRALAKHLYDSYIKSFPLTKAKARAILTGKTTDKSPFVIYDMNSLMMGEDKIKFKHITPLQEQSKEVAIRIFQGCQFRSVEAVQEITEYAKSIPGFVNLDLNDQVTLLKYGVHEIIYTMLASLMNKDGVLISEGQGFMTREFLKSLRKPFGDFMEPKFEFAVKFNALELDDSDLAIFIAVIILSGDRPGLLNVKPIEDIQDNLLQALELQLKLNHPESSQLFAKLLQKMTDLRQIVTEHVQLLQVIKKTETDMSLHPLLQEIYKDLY
How it was run: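 Compound treatment: 16 h, 37 C, HEK293 GeneBLAzer cells. Detection: CCF4, 2 h RT. Values: Hill-fit EC50, efficacy as % of 2 uM rosiglitazone.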

[16] = target: Vitamin D3 receptor (Homo sapiens) (UniProt P11473); assay: qHTS assay for small molecule antagonists of vitamin D receptor signaling (AID 588541; calls by dose curve)
Vitamin D3 receptor (Homo sapiens), sequence (P11473 whole entry, looked up): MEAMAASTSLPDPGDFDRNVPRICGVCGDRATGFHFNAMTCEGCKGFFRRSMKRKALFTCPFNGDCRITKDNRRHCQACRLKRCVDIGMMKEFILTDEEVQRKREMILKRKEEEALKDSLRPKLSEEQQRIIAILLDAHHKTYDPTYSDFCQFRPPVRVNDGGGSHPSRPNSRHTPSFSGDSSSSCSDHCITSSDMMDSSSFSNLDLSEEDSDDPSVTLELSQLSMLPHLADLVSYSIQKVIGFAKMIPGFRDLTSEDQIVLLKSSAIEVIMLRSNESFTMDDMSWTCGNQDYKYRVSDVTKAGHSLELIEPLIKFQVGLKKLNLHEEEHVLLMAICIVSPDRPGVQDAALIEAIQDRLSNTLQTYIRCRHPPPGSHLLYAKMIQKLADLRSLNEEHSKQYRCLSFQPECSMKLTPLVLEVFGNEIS
How it was run: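 VDR-UAS-bla HEK293T cells (2000/well, 2% charcoal-stripped FBS) were treated with titrated compounds plus 1-alpha,25-dihydroxyvitamin D3 (50 nM or 3 nM final) for 16 h at 37 C. CCF4 beta-lactamase fluorescence was read; Hill fits gave IC50.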

[17] = target: Vitamin D3 receptor (Homo sapiens) (UniProt P11473); assay: qHTS assay for small molecule agonists of vitamin D receptor signaling (AID 588543; calls by dose curve;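 note: 0% = DMSO basal and 100% = reference agonist control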)
How it was run: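 Agonist-mode beta-lactamase reporter: HEK293T VDR-UAS-bla cells in charcoal-stripped 2% FBS, compound series 16 h 37 C, CCF4 2 h RT. EC50 from Hill fit, scaled against DMSO and 50 nM calcitriol control.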

[18] = qHTS assay for environmental chemicals that activate the Aryl hydrocarbon Receptor (AhR) signaling pathway (AID 651777; active = well fitted curve in the direction sought with a large enough effect; an effect the other way counts as inactive or inconclusive; note: % of control where 0% means no effect; nearly all actives have a fitted effect of over 15% in size); conditions: 1A2-DRE human hepatoma cells, luciferase, 24 h; activation: stronger effect = higher value
How it was run: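 Concentration–response screening used 1,200 1A2-DRE cells per well, 24 hr compound exposure (37 C, 5% CO2), and One-Glo luminescence as the AhR-driven CYP1A2 reporter signal.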

[19] = qHTS assay for small molecule agonists of the antioxidant response element (ARE) signaling pathway measured by Nrf2-dependant transcriptional activity (AID 720636; active = well fitted curve in the direction sought with a large enough effect in the repeat runs; an effect the other way counts as inactive or inconclusive;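 note: HepG2 cells with an ARE-driven luciferase reporter; % of control where 0% means no effect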)
How it was run: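 Attachment 6 hr at 37 C, then compound versus DMSO vehicle for 16 hr in ARE-luc HepG2 cells (1% dialyzed FBS); luminescence recorded 30 min after ONE-Glo addition at room temperature.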

[20] = qHTS assay for cell viability of HEK293 cells (AID 743288; active = well fitted curve in the direction sought with a large enough effect; an effect the other way counts as inactive or inconclusive; note: % is set by controls: 0 for no effect and ±100 for the full control effect; nearly all actives have a fitted effect of over 50% in size); conditions: ATP luminescence (CellTiter-Glo), 18 h; max response: stronger effect = lower value
How it was run: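 Readout is luciferase-coupled ATP content (CellTiter-Glo luminescence, 30 min room temperature) as a measure of metabolically competent cells. Parental HEK293 cells were plated 5 h or more before compound addition, then treated 18 h at 37 C.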

[21] = qHTS assay for cell viability of the p53RE-bla HCT-116 cell line (AID 743292; active = well fitted curve in the direction sought with a large enough effect; an effect the other way counts as inactive or inconclusive; note: % is set by controls: 0 for no effect and ±100 for the full control effect; nearly all actives have a fitted effect of over 55% in size)
How it was run: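 Compound-exposed HCT-116 (p53RE-bla) cells, 4,000 per well, were kept 16 h at 37 C following a 5 h preincubation. Cell number was estimated from total ATP by CellTiter-Glo luminescence read after 30 min at room temperature.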

[22] = target: Nuclear receptor subfamily 1 group I member 2 (Rattus norvegicus) (UniProt Q9R1A7); assay: qHTS assay for small molecule activators of the rat pregnane X receptor (rPXR) signaling pathway (AID 651751; call rule not given here; note: 0% is about no effect); conditions: rPXR reporter cells, luciferase (One-Glo), 24 h
Nuclear receptor subfamily 1 group I member 2 (Rattus norvegicus), sequence (Q9R1A7 whole entry, looked up): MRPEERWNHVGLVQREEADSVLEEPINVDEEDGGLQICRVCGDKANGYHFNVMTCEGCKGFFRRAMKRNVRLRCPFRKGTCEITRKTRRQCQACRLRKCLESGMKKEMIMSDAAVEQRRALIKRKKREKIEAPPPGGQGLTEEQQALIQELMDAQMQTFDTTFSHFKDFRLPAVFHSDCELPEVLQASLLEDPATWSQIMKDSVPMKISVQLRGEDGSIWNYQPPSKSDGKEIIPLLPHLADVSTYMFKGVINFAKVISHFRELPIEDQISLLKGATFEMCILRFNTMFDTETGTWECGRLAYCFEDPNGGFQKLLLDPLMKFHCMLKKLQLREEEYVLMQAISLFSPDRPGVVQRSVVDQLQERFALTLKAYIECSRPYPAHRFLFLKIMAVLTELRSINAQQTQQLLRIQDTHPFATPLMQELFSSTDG

[23] = qHTS assay for small molecule activators of the human pregnane X receptor (PXR) signaling pathway (AID 720659; call rule not given here; note: 0% is about no effect)

CCOC(=O)c1ccc(N=CC2=C(O)CC(c3ccco3)CC2=O)cc1 (centres undefined)
inactive: activity change, negative = inhibition [1] 2.87% | activity, negative = inhibition [2] -4% | Potency [3] > 20.6 µM

CN1CC2(C)CN(C(c3ccccc3)c3ccccc3)CC(C)(C1)C2O (centres undefined)
inactive: activity change, negative = inhibition [1] 14.1% | activity, negative = inhibition [2] 2.94% | Potency [3] > 20.6 µM

Cc1ccc(S(=O)(=O)c2cc3c(=O)n4cccc(C)c4nc3n(CC3CCCO3)c2=N)cc1 (centres undefined)
inactive: activity change, negative = inhibition [1] 2.16% | activity, negative = inhibition [2] 2.48% | Potency [3] > 20.6 µM

N=c1c(C(=O)NCc2ccccc2)cc2c(=O)n3ccccc3nc2n1Cc1ccco1
inactive: activity change, negative = inhibition [1] -5.29% | activity, negative = inhibition [2] 19.8% | Potency [3] > 20.6 µM

OCCN(CCO)c1ncnc2c1sc1nc(N3CCOCC3)c3c(c12)CCCC3
inactive: activity change, negative = inhibition [1] -27.6% | activity, negative = inhibition [2] -21.5% | Potency [3] > 20.6 µM

N#Cc1nc(COc2ccc(Cl)cc2)oc1N1CCN(Cc2ccccc2)CC1
inactive: activity change, negative = inhibition [1] -16.3% | activity, negative = inhibition [2] 4.41% | Potency [3] > 20.6 µM

COc1ccc(Cn2c(N)c(C#N)c3nc4ccccc4nc32)cc1OC
inactive: activity change, negative = inhibition [1] -3.62% | activity, negative = inhibition [2] 11.6% | Potency [3] > 20.6 µM

Cc1cc(Nc2ccc3ccccc3c2)n2ncnc2n1
inactive: activity change, negative = inhibition [1] 16.7% | activity, negative = inhibition [2] -6.76% | Potency [3] > 20.6 µM

Cc1cc(C)n(-c2nnc(C)n2/N=C/c2ccccc2F)n1
inactive: activity change, negative = inhibition [1] 8.65% | activity, negative = inhibition [2] 18% | Potency [3] > 20.6 µM

CC(=O)C1=C(O)C(=O)N(Cc2cccnc2)C1c1ccccc1Cl (centres undefined)
inactive: activity change, negative = inhibition [1] 3.06% | activity, negative = inhibition [2] 1.82% | Potency [3] > 20.6 µM

Cn1c(Cl)cnc1C1CC(=O)c2cc(Cl)ccc2O1 (centres undefined)
inactive: activity change, negative = inhibition [1] 14.1% | activity, negative = inhibition [2] 0.321% | Potency [3] > 20.6 µM

Cc1ccc2nc(NCc3ccccc3)[nH]c2c1
inactive: activity change, negative = inhibition [1] 1.71% | activity, negative = inhibition [2] -9.23% | Potency [3] > 20.6 µM

O=C(c1ccccc1F)N1CCC(N2CCCCCC2)CC1
inactive: activity change, negative = inhibition [1] -3.96% | activity, negative = inhibition [2] 2.78% | Potency [3] > 20.6 µM

COc1cccc(-c2nc(NCCN3CCOCC3)c3ccccc3n2)c1O
inactive: activity change, negative = inhibition [1] -15.3% | activity, negative = inhibition [2] 6.04% | Potency [3] > 20.6 µM

c1ccc2c(c1)CCOC2CNCCCN1CCCCC1 (centres undefined)
inactive: activity change, negative = inhibition [1] -0.837% | activity, negative = inhibition [2] 2.31% | Potency [3] > 20.6 µM

COc1cccc(C(=O)c2sc(NC(C)C)nc2N)c1
inactive: Potency [3] > 20.6 µM
active: activity change, negative = inhibition [1] -116% | activity, negative = inhibition [2] -103%

CC(C)C1=C2OC(N)=C(C#N)C(C#N)=C2C(C)CC1 (centres undefined)
inactive: activity change, negative = inhibition [1] -2.44% | activity, negative = inhibition [2] 5.25% | Potency [3] > 20.6 µM

CCn1c(SCC(=O)N2CCOCC2)nc2sc3c(c2c1=O)CCCC3
inactive: activity change, negative = inhibition [1] -8.7% | activity, negative = inhibition [2] -6.44% | Potency [3] > 20.6 µM

O=c1c2c3c(sc2n2cnnc2n1Cc1ccccc1)CN(Cc1ccccc1)CC3
inactive: activity change, negative = inhibition [1] 0.127% | activity, negative = inhibition [2] -0.303% | Potency [3] > 20.6 µM

Nc1c2c(nc3ccccc13)N(C1CCCCC1)CC2
inactive: activity change, negative = inhibition [1] 13.8% | activity, negative = inhibition [2] 16.7% | Potency [3] > 20.6 µM

COc1cccc(C(=O)OC2CCCN(C)C2)c1 (centres undefined)
inactive: activity change, negative = inhibition [1] -4.26% | activity, negative = inhibition [2] 4.49% | Potency [3] > 20.6 µM

COc1ccc(CCn2c(=N)c(C(=O)NCc3ccco3)cc3c(=O)n4ccccc4nc32)cc1OC
inactive: activity change, negative = inhibition [1] -14.6% | activity, negative = inhibition [2] -2.08% | Potency [3] > 20.6 µM

CCCCc1nc(NCC2CCCO2)c(C#N)c2c1COC(C)(C)C2 (centres undefined)
inactive: activity change, negative = inhibition [1] -26.3% | activity, negative = inhibition [2] 1.02% | Potency [3] > 20.6 µM

CCCSc1nc(N2CCOCC2)c2c(c1C#N)CCCC2
inactive: activity change, negative = inhibition [1] 20.8% | activity, negative = inhibition [2] -3.09% | Potency [3] > 20.6 µM

CC1(C)Cc2c(sc3nc(SCC#N)n(C4CCCCC4)c(=O)c23)CO1
inactive: activity change, negative = inhibition [1] 1.9% | activity, negative = inhibition [2] 10% | Potency [3] > 20.6 µM

CCOC(=O)COn1c(=O)c(-c2ccco2)[n+]([O-])c2ccccc21
inactive: activity change, negative = inhibition [1] -20.1% | activity, negative = inhibition [2] 12.3% | Potency [3] > 20.6 µM

NC(=O)/C(=C\c1ccncc1)c1cccc2ccccc12
active: Potency [4] 3.16 µM | Potency [5] 2.51 µM

Cc1cc(C(C)(C)CC(C)(C)C)ccc1OCCOCC[N+](C)(C)Cc1ccccc1
active: Potency [8] 35.5 µM
14.2%: max response [13]
inactive: Potency [4] | Potency [6] | Potency [7] | outcome [9] | outcome [10] | Potency [11] | activation [12] -7.21% | outcome [14] | outcome [15] | Potency [16] | outcome [17] | activation [18] 0.146% | Potency [19] | max response [20] -29.5% | Potency [21] | max response [22] -12.4% | outcome [23]

Reference: PubChem BioAssay (NCATS)
